Most compounds without a hit are left out; they make up all but 1.4% or so of the library.
ASM inhibitor – human S-ASM enzyme inhibition. placental ASM, HMU-PC fluorogenic substrate, 60 min. Potency, µM (series often up to 57.5 µM), for inactives: top-dose activity change, negative = inhibition, actives largely listed as inhibitors. P17405. 340,000 compounds, 0.006% hits; further: potency means the concentration at half of the fitted maximal effect
Target sequence (P17405 47-631 limits assumed): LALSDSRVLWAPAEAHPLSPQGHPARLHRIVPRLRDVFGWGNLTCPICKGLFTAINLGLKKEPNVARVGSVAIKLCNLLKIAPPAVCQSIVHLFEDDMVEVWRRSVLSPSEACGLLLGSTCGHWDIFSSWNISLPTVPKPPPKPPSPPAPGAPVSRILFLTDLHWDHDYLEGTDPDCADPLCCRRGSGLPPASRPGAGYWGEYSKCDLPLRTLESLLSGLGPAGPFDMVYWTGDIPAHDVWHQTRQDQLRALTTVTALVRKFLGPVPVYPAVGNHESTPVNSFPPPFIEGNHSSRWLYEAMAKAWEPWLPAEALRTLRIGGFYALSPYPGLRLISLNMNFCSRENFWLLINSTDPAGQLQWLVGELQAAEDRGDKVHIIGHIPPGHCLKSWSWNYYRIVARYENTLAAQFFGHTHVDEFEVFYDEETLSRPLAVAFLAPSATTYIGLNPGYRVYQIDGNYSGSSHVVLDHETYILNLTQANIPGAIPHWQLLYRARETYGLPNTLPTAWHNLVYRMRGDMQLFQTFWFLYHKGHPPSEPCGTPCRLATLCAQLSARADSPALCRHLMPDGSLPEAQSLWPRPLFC
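Fluorescence read-out (Ex 386 nm, Em 447 nm) after stopping the reaction at pH 10. Enzyme: ASM from human placenta; substrate HMU-PC0, 9 uM final; 60 min, 37 °C. Compound preincubation 10 min, ambient temperature.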
PINK1 expr mod – changes PINK1 expression. PINK1 immunofluorescence, high-content cytometry, 24 h. Potency, µM (highest dose often 76.6 µM), inactives show at the top dose activation (PINK1 increase), usual class: activators. 410,000 compounds, 0.2% hits. AID 624263; active means well fitted activation curve with a large enough effect; inconclusive means small, poorly fitted or top-dose-only effect; cell line not stated here; further: potency means the concentration at half of the fitted maximal effect; % of control where 0% means no effect; nearly all actives have a fitted effect of over 65% in size
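Readout is PINK1 immunofluorescence, quantified alongside mitochondrial, cell and nuclear markers by laser-scanning microplate cytometry. Cells from a stable line were exposed to compound titrations (5 concentrations) for 24 hours, with CCCP controls.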
p53 reactivation – mutant p53 re-activation in reporter cells | 320,000 compounds, 0.063% hits | AID 504706 | H1299 p53-A138V BP100-luciferase reporter, luminescence, 24 h | Potency, µM (doses to about 92.2 µM), for the others: top-dose activity change, positive = activation, hits mostly activators; further: potency means the concentration at half of the fitted maximal effect; % of control where 0% means no effect; nearly all actives have a fitted effect of over 45% in size
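H1299 (p53-null), stable ts p53-A138V + BP100-Luc; 1000 cells/well, Opti-MEM/10% FBS; cpd 4 pt, 1:5; 24 h, 37 deg C, 5% CO2; detection reagent 10 min RT; luminescence.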
CCT modulator – cytosolic chaperonin activity modulation; purified chaperonin ATPase assay, HTRF ADP detection, 30 min; activity change, % (no concentration beside the values), hits read low; 360,000 compounds, 0.3% hits; in the data active means activity change below about -30%; further: on the % scale 0 is the no-effect control and ±100 the full control effect
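We incubate TRiC, 40 or 20 nM final, with library compounds at 76 uM and 10 uM ATP for 30 min at 37 °C. ADP formed is detected with Transcreener HTRF reagents after 30 min at room temperature.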
Mm-Cpn inhibitor – inhibitors of Methanococcus maripaludis chaperonin TRiC (MmCpn); purified Mm-Cpn ATPase, ADP Transcreener TR-FRET; Potency, µM (titrated, usually from 76.9 µM), inactives show top-dose activity, negative = inhibition, usual class: inhibitors; 330,000 compounds, 0.031% hits; AID 504842; further: potency means the concentration at half of the fitted maximal effect; on the % scale 0 is the no-effect control and ±100 the full control effect; nearly all actives have a fitted effect of over 80% in size
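Eu-cryptate anti-ADP/ADP-d2 competition gives a ratio inversely related to ADP. Enzyme at 25 nM was pre-exposed to compound for 10 min, then given 10 uM ATP for 30 min, 37°C throughout.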
ALOX12 inh – blocks human arachidonate 12S-lipoxygenase | P18054 | purified 12hLO, xylenol orange hydroperoxide absorbance | Potency, µM (doses to about 108 µM), inactives show top-dose activity change, negative = inhibition, actives largely listed as inhibitors | 580,000 compounds, 1.1% hits | AID 1671190; further: potency means the concentration at half of the fitted maximal effect; on the % scale 0 is the no-effect control and ±100 the full control effect
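Purified human 12hLO at 150 nM in 25 mM Hepes, 0.01% Triton X-100, pH 7.0, preincubated 15 min at room temperature with compound. Reaction started with 40 uM arachidonic acid, 30 min at room temperature. Hydroperoxide measured by Fe-xylenol orange, 573/405 nm absorbance ratio.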
Numbers without * were called inactive; [ ] = dose if it differs, or a comment. Unless noted, the call rests on the fitted dose curve; in most records, active means well fitted curve in the direction sought with a large enough effect; inconclusive means small, poorly fitted or top-dose-only effect, or another doubt; inactive means no such curve, though single readings can be large; an effect the other way counts as inactive or inconclusive.

Screening COc1ccc(/C(C)=N/NC(=S)NCc2ccco2)cc1 returned ASM inhibitor 0%, PINK1 expr mod 1%, p53 reactivation inconclusive, CCT modulator -2, Mm-Cpn inhibitor 0% and ALOX12 inh 40µM*.
Screening N#C/C(=N\Nc1ccc(Cl)cc1)C(=O)c1ccccc1 returned ASM inhibitor inconclusive, PINK1 expr mod inconclusive, p53 reactivation inconclusive, CCT modulator 2, Mm-Cpn inhibitor -2% and ALOX12 inh inconclusive.
For Clc1ccccc1-c1nnc2sc(-c3ccco3)nn12 the results were ASM inhibitor -5%, PINK1 expr mod -1%, p53 reactivation -11%, CCT modulator 0, Mm-Cpn inhibitor -1% and ALOX12 inh -5%.
`COc1cc(OC)cc(C(=O)/C(=C\c2ccco2)c2nc3ccccc3o2)c1` gave ALOX12 inh 40µM*.
For O=C(NC(=S)Nc1ccccc1N1CCCC1)c1cccs1 the results were ASM inhibitor 0%, PINK1 expr mod 4%, p53 reactivation 8%, CCT modulator -1, Mm-Cpn inhibitor -3% and ALOX12 inh -30%.
Screening Cc1ccc(C(=O)N/N=C2/CC(=O)CC(C)(C)C2)cc1 returned ALOX12 inh -6%.
Screening Cc1ccccc1C(=O)N1CCC(c2nn(-c3ccc(Cl)cc3)c(=O)[nH]2)CC1 returned ALOX12 inh 45µM*.
Screening CCOc1ccc(-c2n[nH]c(=S)n2Cc2ccccc2)cc1 returned ASM inhibitor -15%, PINK1 expr mod 1%, p53 reactivation -27%, CCT modulator -1, Mm-Cpn inhibitor -2% and ALOX12 inh inconclusive.
Cc1ccc2c(c1)c1c3n2CC(=C2C(=O)OC(C)(C)OC2=O)NC3CCC1 (configuration not stated) was read as ASM inhibitor 0%, PINK1 expr mod -1%[38.3 µM], p53 reactivation -5%, CCT modulator 0, Mm-Cpn inhibitor 1% and ALOX12 inh 11µM*.
For CCN1/C(=C/c2cc[n+](C)cc2)C=Cc2cc(C)ccc21 the results were ASM inhibitor -23%, PINK1 expr mod 10µM*, p53 reactivation -1%, CCT modulator 0, Mm-Cpn inhibitor -1% and ALOX12 inh inconclusive.
Nc1nc2c(s1)C(c1cccc(F)c1)CC(=O)N2 (configuration not stated) was read as ALOX12 inh 16µM*.
`CN(c1ccc(-c2csc(NC(C)(C)C)n2)cc1)S(C)(=O)=O` gave ALOX12 inh -76%.
Screening COc1ccc(NC(=O)c2cccc(N3C(=O)C4C5CCC(C5)C4C3=O)c2)cc1 (configuration not stated) returned PINK1 expr mod -1%, p53 reactivation -5%, CCT modulator 0, Mm-Cpn inhibitor -13% and ALOX12 inh 6.3µM*.
Screening CC(=O)Nc1ccc(S(=O)(=O)c2ccc(N)cc2)cc1 returned ASM inhibitor 0%, PINK1 expr mod 7%, p53 reactivation -3%, CCT modulator 1, Mm-Cpn inhibitor -3%[15.4 µM] and ALOX12 inh -7%.
`O=C(NC(=S)Nc1ccccc1N1CCN(C(=O)c2ccccc2)CC1)c1cccs1` gave ASM inhibitor -5%, PINK1 expr mod 3%, p53 reactivation -1%, CCT modulator 2, Mm-Cpn inhibitor 0% and ALOX12 inh 16µM*.
`COC(=O)c1ccc(CSC2=NC[C@@H]3[C@@H]4C(=O)N(Cc5ccccc5)C(=O)[C@@H]4[C@](C)(C(=O)OC)N23)cc1` gave ASM inhibitor 1%, PINK1 expr mod -1%, p53 reactivation -4%, CCT modulator 1, Mm-Cpn inhibitor 0% and ALOX12 inh -23%.
Cc1ccc(-c2cc(C(=O)Nc3ccc(C(N)=O)cc3)c3ccccc3n2)o1 was read as ALOX12 inh 7.9µM*.
Screening O=C(N[C@H]1CC[C@@]23CCCN2C(=O)CCC[C@H]3[C@H]1Cc1ccccc1)c1cccc(Cl)c1 returned ALOX12 inh 2%.
Screening Cc1cc(C)c(S(=O)(=O)N2CCOC23CCN(C(=O)c2ccc(F)c(F)c2)CC3)c(C)c1 returned ALOX12 inh 10%.
For COc1ccc(CN=C2Nc3ccccc3CS2)cc1 the results were ASM inhibitor 2%, p53 reactivation 10µM*, CCT modulator 0, Mm-Cpn inhibitor 1% and ALOX12 inh -14%.
C=CCS(=O)(=O)O was read as ALOX12 inh 17%.
For Cc1ccc(-c2nc(N)sc2CC(=O)OCC(=O)N(CCC#N)c2ccc(F)cc2)cc1 the results were ALOX12 inh -14%.
Screening CC(C)Cc1nnc(NC(=O)c2cccc(S(=O)(=O)N3CCOCC3)c2)s1 returned ASM inhibitor -3%, PINK1 expr mod -1%, p53 reactivation 1%, CCT modulator -59*, Mm-Cpn inhibitor inconclusive and ALOX12 inh inconclusive.
Screening COc1ccccc1NC(=O)CSCc1cc(=O)c2ccccc2[nH]1 returned ALOX12 inh 3%.
`COc1cc(NC(=O)Nc2cccc([N+](=O)[O-])c2)cc(OC)c1` gave ASM inhibitor -4%, PINK1 expr mod 13%, p53 reactivation 9%, CCT modulator -53*, Mm-Cpn inhibitor -1% and ALOX12 inh inactive.
For Cn1nnc(NC(=S)NC(=O)c2cccc3ccccc23)n1 the results were ASM inhibitor 1%, PINK1 expr mod -1%, p53 reactivation 6%, CCT modulator -1, Mm-Cpn inhibitor 0% and ALOX12 inh 0.63µM*.
Screening COCCN(CCCO)Cc1ccco1 returned ALOX12 inh -30%.
Screening COc1ccccc1NC1(c2nnnn2-c2ccccc2)CCCCC1 returned ALOX12 inh 1%.
`CCN(CC)c1ccc(NS(=O)(=O)c2ccc3c(c2)CCCC3)cc1C(=O)O` gave ALOX12 inh 7.9µM*.
`CCC(=O)Nc1nc(CC(=O)Nc2ccccc2OC)cs1` gave ASM inhibitor 3%, PINK1 expr mod -2%, p53 reactivation -2%, CCT modulator 0, Mm-Cpn inhibitor -2% and ALOX12 inh 9%.
Cc1cccc(C(=O)NC(=S)NNC(=O)c2cccs2)c1 was read as ASM inhibitor 1%, PINK1 expr mod 0%, p53 reactivation inconclusive, CCT modulator -1, Mm-Cpn inhibitor -4% and ALOX12 inh inconclusive.
`C/C(=N\Nc1ccc(F)cc1F)c1ccc(F)cc1` gave p53 reactivation 5% and Mm-Cpn inhibitor 0%.
Screening NC(=O)c1nn(CC(O)COc2ccccc2)c(=O)c2ccccc12 (configuration not stated) returned ALOX12 inh -1%.
